# Data taken from PubChem BioAssay (EPA / NIEHS).
# The source holds several records for some structures; these can differ, active in one and inactive in another. Calls of active or inactive are those of the source. How the source made its calls: active means hit-call score of the fitted dose curve at least 0.9, where 1 is the maximum; inactive means score below 0.9.
# Assay: CCTE_Shafer_MEA_acute_per_network_burst_spike_number_mean: CCTE's Neural Acute Assay for Average Number of Spikes in a Network Burst, Shafer Lab (AID 2284019)
# Procedure: CCTE_Shafer_MEA_acute assay is conducted using Axion Biosystems 48 well microelectrode array (MEA) plates and Maestro recording system. Each well of the MEA plate contains a grid of 16 microelectrodes embedded in the culture surface. Electrically active cells, such as neurons, can be cultured over the electrodes, and electrical activity in these cells can be recorded extracellularly. The spontaneous firing of neurons is captured from each electrode on a microsecond timescale providing both temporally and spatially precise data. […] The CCTE_Shafer_MEA_acute assay uses primary cultures of rat cortical neurons. As these cultures mature over time, neural networks develop functional activity and form cohesive networks in which electrical activity can be highly coordinated. Baseline 40-minute recordings are made on days post-plating 13 or 15, followed by a secondary 40-minute recording after chemical exposure.CCTE_Shafer_MEA_acute_per_network_burst_spike_number_mean is a component of the CCTE_Shafer_MEA_acute assay. It measures the average number of spikes (action potential firings) in a network burst (temporally-clustered group of spikes across multiple electrodes) as the total number of spikes in a network burst divided by the number of network bursts during a recording in a microelectrode array (MEA) using Axion Biosystems Maestro 768 channel amplifier with the AxIS adaptive spike detector. The recordings before and after chemical treatment are used to calculate a percent change in the mean number of spikes in a network burst in each well.Data from the assay component CCTE_Shafer_MEA_acute_per_network_burst_spike_number_mean was analyzed into 1 assay endpoint. This assay endpoint, CCTE_Shafer_MEA_acute_per_network_burst_spike_number_mean, was analyzed in the negative analysis fitting direction relative to DMSO as the negative control and baseline of activity. Using a type of functional reporter, gain or loss-of-signal activity can be used to understand electrical activity.
# Spontaneous activity in the cortical cultures was recorded using an Axion Biosystems Maestro 768 channel amplifier and Axion Integrated Studios (AxIS) v1.8 (or later) software. The amplifier recorded from all channels simultaneously (gain = 1200 x; sampling rate = 12.5 kHz/channel): raw signals were filtered with a Butterworth band-pass filter (300-5000 Hz), which filters out slower local field potentials leaving only fast potentials, i.e., "spikes", arising from extracellular currents associated with action potentials (Pine 2006; Wheeler and Nam 2011). On-line spike detection of filtered signals was conducted with the AxIS adaptive spike detector, using a threshold of 8x the root mean squared (rms) noise on each channel. Any electrodes with rms noise levels greater than 5 uV were grounded (e.g., no data were recorded). Once grounded, an electrode was grounded for the duration of the experiment. All recordings were conducted at 37 C. Wells were deemed usable if on the day of the exposure >/= 10 electrodes were active (defined as >/= 5 spikes/min). On DIV 13 or 15, a minimum of three wells from one cortical culture preparation were treated with each compound (0.03-40 uM). Prior to recording baseline activity, each mwMEA plate was placed in the Maestro at 37 C and allowed to sit for 20 min while firing rates stabilized. Baseline activity (40 min) was recorded before the addition of each compound. An additional 40 min of spontaneous activity was recorded in the presence of each compound. Changes in network parameters relative to baseline were assessed following compound treatment.
SMILES,AC50,outcome
CC1(C)[C@H](C(=O)O[C@H](C#N)c2cccc(Oc3ccccc3)c2)[C@@H]1C=C(Br)Br,1500 nM (active),–
Oc1ccc(C2(c3ccc(O)cc3)c3ccccc3-c3ccccc32)cc1,–,inactive
Cc1ccc(OP(=O)(Oc2ccc(C)cc2)Oc2ccc(C)cc2)cc1 (tested in a mixture with another compound),3400 nM (active),–
O=c1c2ccccc2c(=O)c2c1cc(Cl)c1[nH]c3c([nH]c12)c(Cl)cc1c(=O)c2ccccc2c(=O)c13,–,inactive
CCCC[N+](CCCC)(CCCC)CCCC,–,inactive
C#CCN(C)[C@H](C)Cc1ccccc1,–,inactive
O=C(O)CNCP(=O)(O)O,–,inactive
[Cd+2].[Cl-].[Cl-],–,inactive
CP(=O)(O)CCC(N)C(=O)O (stereo unspecified),–,inactive
O=[N+]([O-])O,3 nM (active),inactive
COc1ccc(CO)cc1,25400 nM (active),–
CC1(C)[C@@H](C=C(Cl)Cl)[C@@H]1C(=O)O[C@@H](C#N)c1ccc(F)c(Oc2ccccc2)c1,1280 nM (active),–
CP(=O)(O)CC[C@H](N)C(=O)O,–,inactive
c1cc[n+]2c(c1)-c1cccc[n+]1CC2,–,inactive
CC1(C)[C@H](C=C(Cl)Cl)[C@@H]1C(=O)O[C@@H](C#N)c1cccc(Oc2ccccc2)c1,–,inactive
